From PubChem
ADAM10 inh: ADAM10 inhibition, QFRET primary screen. O14672. recombinant ADAM10, EDANS/DABCYL FRET peptide cleavage, 3 h. inhibition, % at 7 µM. 370,000 tested, 0.62% active. AID 720582;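 active means inhibition above a per-campaign cutoff equal to the mean of compounds falling between control-based bounds plus 3 SD, cut at about 20% in these data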
ADAM17 inh: inhibitors of human ADAM17 | recombinant ADAM17, EDANS/DABCYL FRET peptide cleavage | inhibition, % at 6.95 µM | 370,000 tested, 0.83% active | AID 720648;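 active means inhibition above the mean of compounds lying between control limits plus 3 SD, set per campaign, cut at about 8.5% in these data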
Target sequence (P78536 215-824 limits assumed): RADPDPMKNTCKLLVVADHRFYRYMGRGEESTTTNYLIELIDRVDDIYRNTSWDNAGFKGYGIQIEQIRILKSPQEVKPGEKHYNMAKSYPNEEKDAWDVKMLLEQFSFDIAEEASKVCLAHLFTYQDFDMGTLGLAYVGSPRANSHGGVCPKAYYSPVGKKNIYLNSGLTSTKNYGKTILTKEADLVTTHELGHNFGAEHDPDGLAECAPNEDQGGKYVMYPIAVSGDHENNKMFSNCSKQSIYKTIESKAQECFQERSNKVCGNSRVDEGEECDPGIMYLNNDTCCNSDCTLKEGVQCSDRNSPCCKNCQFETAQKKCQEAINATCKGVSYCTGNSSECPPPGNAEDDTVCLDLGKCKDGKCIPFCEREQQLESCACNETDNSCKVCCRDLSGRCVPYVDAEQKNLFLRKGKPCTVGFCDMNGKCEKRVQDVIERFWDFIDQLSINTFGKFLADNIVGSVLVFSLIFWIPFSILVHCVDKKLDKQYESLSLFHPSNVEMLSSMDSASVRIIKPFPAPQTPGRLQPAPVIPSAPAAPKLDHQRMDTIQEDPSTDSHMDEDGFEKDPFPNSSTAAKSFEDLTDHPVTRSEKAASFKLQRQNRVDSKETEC
proKLK7 act: proKLK7 (human) activation, primary screen; P49862; purified proKLK7, EDANS-DABCYL substrate fluorescence; 100% is mature enzyme control, 0% vehicle; activation, % at 7 µM; 370,000 tested, 0.9% active;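 active means activation above the mean of all tested compounds plus 3 SD, computed per campaign excluding outliers beyond control limits, cut at about 13% in these data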
PLCb3 inh: PLC-beta3 (human) inhibition, primary screen; Q01970; Purified PLC-beta3, fluorogenic substrate, fluorescence; inhibition, % at 12.2 µM; 370,000 tested, 0.18% active; in the data active means inhibition above about 11%
HGIII-sPLA2 inh: Inhibits HGIII-sPLA2 liposome hydrolysis, primary screen | AID 743126 | QFRET BODIPY PC-A2 liposome hydrolysis, fluorescence | inhibition, % at 12.2 µM | 370,000 tested, 0.56% active;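 active means inhibition above mean plus 3 SD of compounds lying within the high and low control bounds, cut at about 19% in these data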
PLC-gamma1 inh: inhibitors of human phospholipase C gamma1. P19174. purified PLC-gamma1, fluorogenic substrate, fluorescence. inhibition, % at 12.2 µM. 370,000 tested, 0.84% active. AID 720700
PLCg1 ctr: inhibits human PLC-gamma1 in PLC-beta3 counter-screen; shares compounds with PLC-gamma1 inh; purified PLC-gamma1, fluorogenic substrate, fluorescence; inhibition, % at 12.3 µM; 3,300 tested, 3.1% active; AID 743258
PLCb3 confirm: human PLC-beta3 inhibition, confirmation; shares compounds with PLC-gamma1 inh; purified PLC-beta3, fluorogenic substrate fluorescence; inhibition, % at 12.3 µM; 3,300 tested, 1% active; AID 743261; in the data active means inhibition above about 11%
Numbers stand for hits; i = inactive; nt = no result given. In the library only some 3.4% were active in any assay of this set; here they are far more common. Unless noted, no stated cut-off is given here; in the data, active means inhibition above about 9.5%; inactive means the rest.

SMILES	ADAM10 inh	ADAM17 inh	proKLK7 act	PLCb3 inh	HGIII-sPLA2 inh	PLC-gamma1 inh	PLCg1 ctr	PLCb3 confirm
COc1cc2cnc(C3=CCCCC3)cc2cc1OC	i	i	i	i	i	i	nt	nt
COc1ccc(C(=O)Nc2ccc(S(=O)(=O)Nc3ncccn3)cc2)cc1OC	i	i	i	13.7	i	i	i	i
Cc1ccc(CN2CCN(/N=C/c3sccc3C)CC2)c(C)c1	i	i	i	i	i	10.9	i	i
Cc1cnc(NC(=O)CSc2ccccc2)s1	i	i	i	i	i	i	nt	nt
CCCCCCCCN1C(=O)[C@@H](CC(=O)NCc2cccc3ccccc23)C[C@@]2(C(=O)OC)C1=C[C@H](COCc1ccccc1)O[C@@H]2C	i	i	i	i	i	i	nt	nt
COC(=O)[C@]12C[C@H](CC(=O)N3CCN(C(=O)c4ccco4)CC3)C(=O)N(CCc3ccc(OC)c(OC)c3)C1=C[C@H](C(C)C)O[C@@H]2C1CC1	i	i	i	i	i	i	nt	nt
COC(=O)CN(n1cnnc1)S(=O)(=O)c1ccccc1Cl	i	i	i	i	i	10	i	i
CCc1cc2c(=O)c(-c3nc4ccccc4n3C)c(COCC(=O)O)oc2cc1OC(=O)C(C)(C)C	i	i	i	i	i	i	nt	nt
CCOC(=O)Cn1cc(CN2CCS(=O)(=O)N(Cc3ccc(F)cc3)C(C(=O)OC)C2)nn1 (configuration not stated)	i	i	i	i	i	i	nt	nt
CC1CN(c2nc3ccccc3nc2SCC(=O)N2CCN(S(=O)(=O)c3ccc(F)cc3)CC2)CC(C)O1 (configuration not stated)	i	i	i	i	i	i	nt	nt
Cc1cc(C(=O)Nc2ccccc2N2CCCCC2)no1	i	i	i	i	i	9.8	i	i
Cc1ccc(SCCN2CCC(C(C)(C)C)CCC2=O)cc1 (configuration not stated)	i	i	i	i	i	i	nt	nt
Cc1ccc2nc(-c3ccc(N)cc3)sc2c1	i	i	i	i	i	i	nt	nt
CC(=O)Nc1c(-c2ccc(F)cc2)nc2ncccn12	i	i	i	i	i	i	nt	nt
O=C1NC(=O)c2cc(Oc3ccc([N+](=O)[O-])cc3)ccc21	i	i	i	10.7	i	11.2	i	i
COc1cc(C(=O)N2CCCCC2c2cc(C(=O)NC(C)C)no2)cc(OC)c1C (configuration not stated)	i	i	i	i	i	13.4	i	i
Cn1c(COc2ccccc2)nnc1SCC(=O)Nc1ccc(S(=O)(=O)Nc2nccs2)cc1	i	i	i	i	i	i	nt	nt
O=c1cc(-c2ccccc2)nc(SCCOc2ccccc2Cl)[nH]1	i	i	i	i	i	12	i	i
O=C(Nc1cccc(Cl)c1)Nc1cc(S(=O)(=O)N2CCOCC2)ccc1N1CCCC1	i	i	i	i	i	11	i	i
O=C1c2ccccc2C(=O)N1Cc1cccnc1	i	i	i	i	i	12.4	i	i
C=CCC[C@@H](Cc1ccc(F)cc1)C(=O)OC[C@H](Cc1c[nH]c2ccccc12)NC(=O)[C@@H](CC=C)CC(=O)N[C@@H](CO)Cc1ccccc1	i	i	i	i	i	10	i	i
O=C(CNCc1ccc(Cl)cc1)Nc1ccc2c(c1)OCCO2	i	i	i	i	i	10	i	i
CCOc1ccc(-n2c(SCC(=O)Nc3ccc4cn[nH]c4c3)nnc2-c2ccc(C(C)(C)C)cc2)cc1	i	i	i	i	i	i	nt	nt
COc1ccc(C(=O)N2CCN(C3CCC(c4ccccc4)CC3)CC2)cc1OC (configuration not stated)	i	i	i	i	i	15	i	i
Cc1nc([N+](=O)[O-])c(Br)n1CC(=O)c1cccc([N+](=O)[O-])c1	i	i	i	i	i	9.9	i	i
SMILES	ADAM10 inh	ADAM17 inh	proKLK7 act	PLCb3 inh	HGIII-sPLA2 inh	PLC-gamma1 inh	PLCg1 ctr	PLCb3 confirm
Fc1ccc(CSc2ncnc3c2oc2ccccc23)cc1	i	i	i	i	i	10.4	i	i
COc1ccc(-n2c(COc3ccc(Cl)cc3)nnc2SCC(=O)c2ccc(-c3ccccc3)cc2)cc1	i	i	i	i	i	i	nt	nt
COCCCNC(=O)C[C@H]1C[C@@]2(C(=O)OC)C(=C[C@H](C(C)C)O[C@@H]2C2CC2)N(Cc2ccc(Cl)cc2Cl)C1=O	i	i	i	i	i	10.1	i	i
O=C(Nc1nc(COc2ccccc2)cs1)C12CC3CC(CC(C3)C1)C2	i	i	i	11.2	i	i	i	i
Cc1nc(SCc2ccccc2C#N)n[nH]1	i	i	i	i	i	i	nt	nt
COc1ccccc1/C=C(/C(=O)OCC(=O)NCc1ccccc1)c1ccccc1	i	i	i	12.1	i	12.7	i	i
